{"source": "PubChem BioAssay AID720565", "about": "(National Center for Advancing Translational Sciences (NCATS), 2013)", "note": "Values joined by “and” are separate entries in the source; they are usually repeats but may differ in a detail not shown here. Identical values can stand only once. Inconclusive results are not listed. Unmarked numbers belong to inactive results. Active and inactive are the calls of the source. Calls come from the whole dose curve; as a rule, active = well fitted activation curve with a large enough effect; inconclusive = small, poorly fitted or top-dose-only effect; inactive = no such curve, though single readings can be large or run the other way. Potency is the fitted concentration of half-maximal effect.", "data": [{"test": "qHTS for small molecules that induce genotoxicity in ELG1 expressing cells: Confirmatory Assay for Cherry-picked Compounds; note: nearly all actives have a fitted effect of over 35% in size; for activation: % of control where 0% means no effect", "details": "ELG1-luciferase reporter cells, luminescence, 16 h; series mostly up to 46.1 µM; activation: at the top concentration", "method_in_brief": "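Cells carrying the ELG1-luciferase reporter were exposed to compound for 16 hr at 37 C, 5% CO2, at 2,000 cells per well. Rise in luciferase activity, read with ONE-Glo after 30 min at room temperature, indicates genotoxic stress.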", "units": {"activation": "%"}, "values": [{"smiles": "O=C(Nc1ccccn1)c1sc2ccccc2c1Cl", "Potency": "0.223 µM (active)"}, {"smiles": "Cn1cccc1C(=O)OCC(=O)Nc1ccc2c(c1)OCCO2", "Potency": "0.706 µM (active)"}, {"smiles": "CN(C)c1ccccc1-c1csc(N2CCC(C(N)=O)CC2)n1", "Potency": "1.99 µM (active)"}, {"smiles": "C=CCn1c(C)cc(C(=O)COC(=O)c2n[nH]c(=O)c3ccccc23)c1C", "Potency": "2.81 µM (active)"}, {"smiles": "N#Cc1ccsc1NC(=O)CSc1nncs1", "Potency": "12.5 µM (active)"}, {"smiles": "C(=C\\c1ccc2ccccc2n1)/c1cccnc1", "Potency": "0.25 µM (active)"}, {"smiles": "COc1ccc(OCC(=O)Nc2ccc(-c3nc4cc(C)c(C)cc4o3)cc2)cc1", "Potency": "813 nM (active) and 1.12 µM (active)"}, {"smiles": "CN(C)N=Nc1ccc(/C=C2\\C=Cc3ccccc32)cc1", "Potency": "3.97 µM (active)"}, {"smiles": "CNC(=O)c1cc(-c2cccs2)on1", "activation": 11.9}, {"smiles": "O=C(CCN1C(=O)NC2(CCCC2)C1=O)Nc1ccc(-c2nc3ccccc3s2)cc1", "Potency": "0.706 µM (active)"}, {"smiles": "Nc1ccc2cccnc2c1", "Potency": "1.77 µM (active)"}, {"smiles": "COCC(C)n1c(C)cc(C(=O)COC(=O)c2cc(=O)[nH]c3ccccc23)c1C", "note": "(configuration not stated)", "Potency": "2.23 µM (active)"}, {"smiles": "CCn1c(=O)n(CC)c2cc(S(=O)(=O)N3CCC(c4ccccc4)CC3)ccc21", "activation": -24.6}, {"smiles": "O=c1cc(-c2ccccc2)oc2ccc(Br)cc12", "Potency": "11.2 µM (active)"}, {"smiles": "CCOC(=O)c1cc(-c2ccc([N+](=O)[O-])cc2)nc2c1c(=O)[nH]c(=O)n2Cc1ccccc1", "Potency": "11.2 µM (active)"}, {"smiles": "O=C(COc1ccccc1Cl)Nc1ccc(-c2nc3ccccc3s2)cc1", "Potency": "28.1 µM (active)"}, {"smiles": "COc1ccc(-c2nc(-c3cccnc3)no2)cc1", "Potency": "3.97 µM (active)"}]}]}
